The values below come from ChEMBL document CHEMBL1961873, “Compounds: GSK PKIS; Assays: Nanosyn kinase panel” (2012).

In assay [1] the target is High affinity nerve growth factor receptor (Homo sapiens) (UniProt P04629). The following applies: at 1 µM.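 Also: each value is the mean percent inhibition of TRKA.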
Assay [2] deals with BDNF/NT-3 growth factors receptor (Homo sapiens) (UniProt Q16620). The following applies: at 0.1 µM.
Assay [3] has the same target. Conditions: at 1 µM.
For assay [4], the target named is NT-3 growth factor receptor (Homo sapiens) (UniProt Q16288). The following applies: at 0.1 µM.
Chain of NT-3 growth factor receptor (Homo sapiens) (Q16288 32-839 limits assumed): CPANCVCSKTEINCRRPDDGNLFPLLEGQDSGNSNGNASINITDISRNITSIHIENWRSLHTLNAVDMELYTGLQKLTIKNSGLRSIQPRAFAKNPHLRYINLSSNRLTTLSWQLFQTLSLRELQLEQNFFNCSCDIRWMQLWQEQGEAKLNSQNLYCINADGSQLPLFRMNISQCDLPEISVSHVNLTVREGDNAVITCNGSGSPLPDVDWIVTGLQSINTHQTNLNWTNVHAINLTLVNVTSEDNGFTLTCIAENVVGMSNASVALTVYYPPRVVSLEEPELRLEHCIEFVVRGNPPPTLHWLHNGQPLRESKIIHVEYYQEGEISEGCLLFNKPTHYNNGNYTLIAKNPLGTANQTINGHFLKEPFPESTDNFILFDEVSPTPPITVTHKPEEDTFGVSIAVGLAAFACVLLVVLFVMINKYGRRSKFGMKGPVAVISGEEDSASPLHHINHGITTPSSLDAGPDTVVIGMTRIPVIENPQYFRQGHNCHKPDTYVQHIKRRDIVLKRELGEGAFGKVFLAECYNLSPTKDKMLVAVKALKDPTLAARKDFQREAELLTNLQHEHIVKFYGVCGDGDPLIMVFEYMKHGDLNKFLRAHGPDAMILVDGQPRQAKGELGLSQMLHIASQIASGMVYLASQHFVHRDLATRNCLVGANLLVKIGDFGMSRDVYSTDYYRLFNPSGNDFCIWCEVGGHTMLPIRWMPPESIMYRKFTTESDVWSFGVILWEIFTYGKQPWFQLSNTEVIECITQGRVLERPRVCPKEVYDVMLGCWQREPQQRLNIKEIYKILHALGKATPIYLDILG
The target is the same in assay [5]. The following applies: at 1 µM.
The target in assay [6] is T1, Tyrosine-protein kinase TXK (Homo sapiens) (UniProt P42681).
T1 sequence (whole entry): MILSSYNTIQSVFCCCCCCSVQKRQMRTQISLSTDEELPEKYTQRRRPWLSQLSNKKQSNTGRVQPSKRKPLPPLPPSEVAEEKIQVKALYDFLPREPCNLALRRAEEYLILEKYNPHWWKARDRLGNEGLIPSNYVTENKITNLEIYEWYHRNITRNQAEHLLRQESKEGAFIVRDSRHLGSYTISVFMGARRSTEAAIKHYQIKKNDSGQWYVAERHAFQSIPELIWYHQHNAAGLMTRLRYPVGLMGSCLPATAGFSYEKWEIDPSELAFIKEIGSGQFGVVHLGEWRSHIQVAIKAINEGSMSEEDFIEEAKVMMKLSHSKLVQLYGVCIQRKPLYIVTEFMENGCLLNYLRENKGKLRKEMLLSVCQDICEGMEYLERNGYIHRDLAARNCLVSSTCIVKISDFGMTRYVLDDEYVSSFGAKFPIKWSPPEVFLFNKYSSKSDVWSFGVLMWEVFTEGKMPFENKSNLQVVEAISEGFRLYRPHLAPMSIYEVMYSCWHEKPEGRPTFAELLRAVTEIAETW
Conditions: at 0.1 µM.

Assay [7] concerns the target T1, Tyrosine-protein kinase TXK (Homo sapiens). Conditions: at 1 µM.
The target of assay [8] is Non-receptor tyrosine-protein kinase TYK2 (Homo sapiens) (UniProt P29597). Conditions: at 0.1 µM.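 Also: each value is a mean of the inhibition readings.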
The target of assay [9] is T2, Dual specificity protein kinase TTK (Homo sapiens) (UniProt P33981).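 Also: reported figures are mean TTK inhibition at 1 µM.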
T2 sequence (whole entry): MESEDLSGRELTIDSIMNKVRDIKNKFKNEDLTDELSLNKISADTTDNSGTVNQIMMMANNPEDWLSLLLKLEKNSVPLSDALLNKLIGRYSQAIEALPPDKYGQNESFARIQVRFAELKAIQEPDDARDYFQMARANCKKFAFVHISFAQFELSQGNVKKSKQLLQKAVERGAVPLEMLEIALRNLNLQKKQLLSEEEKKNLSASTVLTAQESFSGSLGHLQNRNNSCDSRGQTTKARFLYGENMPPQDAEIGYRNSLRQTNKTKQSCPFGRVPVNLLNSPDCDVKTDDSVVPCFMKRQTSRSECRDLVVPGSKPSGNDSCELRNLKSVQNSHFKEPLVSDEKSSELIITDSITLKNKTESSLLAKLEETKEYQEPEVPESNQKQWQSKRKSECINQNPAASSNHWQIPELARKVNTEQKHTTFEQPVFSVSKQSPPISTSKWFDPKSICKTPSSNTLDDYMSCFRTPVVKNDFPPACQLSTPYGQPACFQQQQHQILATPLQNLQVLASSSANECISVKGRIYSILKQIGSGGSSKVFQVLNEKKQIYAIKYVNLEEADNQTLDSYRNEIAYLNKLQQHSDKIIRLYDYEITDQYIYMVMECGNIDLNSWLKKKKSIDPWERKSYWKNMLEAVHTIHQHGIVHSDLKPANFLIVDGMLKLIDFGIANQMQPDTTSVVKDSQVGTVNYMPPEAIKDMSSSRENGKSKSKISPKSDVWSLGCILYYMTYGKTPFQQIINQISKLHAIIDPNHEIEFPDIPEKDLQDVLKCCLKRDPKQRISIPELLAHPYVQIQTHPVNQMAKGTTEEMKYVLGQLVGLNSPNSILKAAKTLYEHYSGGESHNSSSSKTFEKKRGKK
Conditions: at 1 µM.

In assay [10] the target is T3, Aurora kinase A (Homo sapiens) (UniProt O14965).
T3 sequence (whole entry): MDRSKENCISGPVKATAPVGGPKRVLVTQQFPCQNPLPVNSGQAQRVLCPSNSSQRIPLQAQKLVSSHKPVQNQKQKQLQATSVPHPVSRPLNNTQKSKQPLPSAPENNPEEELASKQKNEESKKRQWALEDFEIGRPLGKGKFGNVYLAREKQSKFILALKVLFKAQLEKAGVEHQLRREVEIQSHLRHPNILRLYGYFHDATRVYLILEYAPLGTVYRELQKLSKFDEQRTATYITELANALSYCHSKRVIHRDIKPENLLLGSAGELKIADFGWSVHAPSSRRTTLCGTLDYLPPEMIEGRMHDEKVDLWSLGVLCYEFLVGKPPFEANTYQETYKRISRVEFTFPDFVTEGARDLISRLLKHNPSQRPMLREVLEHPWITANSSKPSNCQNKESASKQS
Conditions: at 0.1 µM.

Assay [11] deals with T3, Aurora kinase A (Homo sapiens). Conditions: at 1 µM.
Assay [12] concerns the target Aurora kinase B (Homo sapiens) (UniProt Q96GD4). Conditions: at 0.1 µM.
Assay [13] shares this target. The following applies: at 1 µM.
Assay [14] has as its target T4, Aurora kinase C (Homo sapiens) (UniProt Q9UQB9).
T4 sequence (whole entry): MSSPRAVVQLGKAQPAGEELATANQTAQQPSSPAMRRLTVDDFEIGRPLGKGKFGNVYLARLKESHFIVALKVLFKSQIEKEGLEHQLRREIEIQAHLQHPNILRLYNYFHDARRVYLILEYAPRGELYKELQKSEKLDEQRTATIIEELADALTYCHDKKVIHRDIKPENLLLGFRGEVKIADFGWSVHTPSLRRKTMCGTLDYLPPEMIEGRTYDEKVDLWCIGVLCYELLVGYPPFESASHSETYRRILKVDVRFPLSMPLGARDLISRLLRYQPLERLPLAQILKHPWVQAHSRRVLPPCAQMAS
Conditions: at 0.1 µM.

In assay [15] the target is T4, Aurora kinase C (Homo sapiens). Conditions: at 1 µM.
In assay [16] the target is Serine/threonine-protein kinase 10 (Homo sapiens) (UniProt O94804). Conditions: at 0.1 µM.
Chain of Serine/threonine-protein kinase 10 (Homo sapiens) (O94804 whole entry, looked up): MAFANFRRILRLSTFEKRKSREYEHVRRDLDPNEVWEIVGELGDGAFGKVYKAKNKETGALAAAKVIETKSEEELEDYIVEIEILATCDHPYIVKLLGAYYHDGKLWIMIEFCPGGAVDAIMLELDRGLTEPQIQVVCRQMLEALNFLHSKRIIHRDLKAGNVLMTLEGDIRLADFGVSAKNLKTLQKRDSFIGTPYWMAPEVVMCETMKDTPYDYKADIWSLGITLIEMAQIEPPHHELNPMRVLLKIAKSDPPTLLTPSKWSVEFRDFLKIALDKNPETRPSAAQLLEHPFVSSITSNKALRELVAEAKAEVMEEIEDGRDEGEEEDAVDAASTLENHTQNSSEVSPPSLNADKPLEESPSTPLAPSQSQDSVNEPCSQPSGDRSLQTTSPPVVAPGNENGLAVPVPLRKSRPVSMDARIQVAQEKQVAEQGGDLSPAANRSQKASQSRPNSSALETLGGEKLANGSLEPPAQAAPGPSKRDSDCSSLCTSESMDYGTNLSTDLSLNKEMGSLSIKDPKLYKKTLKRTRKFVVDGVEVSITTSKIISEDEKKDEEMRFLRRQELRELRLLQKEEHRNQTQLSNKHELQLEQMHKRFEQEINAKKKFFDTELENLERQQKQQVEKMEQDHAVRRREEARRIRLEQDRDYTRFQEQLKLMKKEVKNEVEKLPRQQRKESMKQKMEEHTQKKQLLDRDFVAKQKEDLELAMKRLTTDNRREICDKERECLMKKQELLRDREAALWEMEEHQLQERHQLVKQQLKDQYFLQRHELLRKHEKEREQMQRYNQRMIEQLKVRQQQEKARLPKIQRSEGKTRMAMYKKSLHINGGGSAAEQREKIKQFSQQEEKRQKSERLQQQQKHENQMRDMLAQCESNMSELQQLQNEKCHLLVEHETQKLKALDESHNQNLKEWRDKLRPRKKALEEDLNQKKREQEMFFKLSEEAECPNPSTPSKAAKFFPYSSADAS
Assay [17] has the same target. The following applies: at 1 µM.
Assay [18] concerns the target T5, Mitogen-activated protein kinase kinase kinase kinase 2 (Homo sapiens) (UniProt Q12851).
T5 sequence (whole entry): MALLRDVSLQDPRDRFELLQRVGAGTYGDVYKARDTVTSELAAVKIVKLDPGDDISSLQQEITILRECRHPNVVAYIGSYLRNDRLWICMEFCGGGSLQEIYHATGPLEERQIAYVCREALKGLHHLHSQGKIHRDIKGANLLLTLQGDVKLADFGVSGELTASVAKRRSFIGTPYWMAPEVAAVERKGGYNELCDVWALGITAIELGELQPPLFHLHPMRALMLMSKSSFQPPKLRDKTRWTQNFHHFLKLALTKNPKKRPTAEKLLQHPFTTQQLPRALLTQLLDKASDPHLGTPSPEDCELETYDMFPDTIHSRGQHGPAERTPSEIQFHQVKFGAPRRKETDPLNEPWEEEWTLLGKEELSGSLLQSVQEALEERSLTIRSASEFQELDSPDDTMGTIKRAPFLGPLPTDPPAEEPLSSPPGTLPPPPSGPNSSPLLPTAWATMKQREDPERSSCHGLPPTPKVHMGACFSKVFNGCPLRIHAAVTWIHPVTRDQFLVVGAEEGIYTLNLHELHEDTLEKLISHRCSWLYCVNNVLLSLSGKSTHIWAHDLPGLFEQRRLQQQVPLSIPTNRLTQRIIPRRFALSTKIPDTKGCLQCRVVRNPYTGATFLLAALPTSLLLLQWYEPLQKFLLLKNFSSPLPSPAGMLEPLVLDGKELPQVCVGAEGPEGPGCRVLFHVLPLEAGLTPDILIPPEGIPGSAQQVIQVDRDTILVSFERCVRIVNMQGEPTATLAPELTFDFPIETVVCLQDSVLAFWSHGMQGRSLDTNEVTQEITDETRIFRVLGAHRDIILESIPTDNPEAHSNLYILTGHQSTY
The following applies: at 0.1 µM.

The target of assay [19] is T5, Mitogen-activated protein kinase kinase kinase kinase 2 (Homo sapiens). Conditions: at 1 µM.
Assay [20] addresses Mitogen-activated protein kinase kinase kinase kinase 4 (Homo sapiens) (UniProt O95819). Conditions: at 0.1 µM.

In general, inhibition refers to the relative decrease from the control value, in per cent.

Chain of Aurora kinase B (Homo sapiens) (Q96GD4 whole entry): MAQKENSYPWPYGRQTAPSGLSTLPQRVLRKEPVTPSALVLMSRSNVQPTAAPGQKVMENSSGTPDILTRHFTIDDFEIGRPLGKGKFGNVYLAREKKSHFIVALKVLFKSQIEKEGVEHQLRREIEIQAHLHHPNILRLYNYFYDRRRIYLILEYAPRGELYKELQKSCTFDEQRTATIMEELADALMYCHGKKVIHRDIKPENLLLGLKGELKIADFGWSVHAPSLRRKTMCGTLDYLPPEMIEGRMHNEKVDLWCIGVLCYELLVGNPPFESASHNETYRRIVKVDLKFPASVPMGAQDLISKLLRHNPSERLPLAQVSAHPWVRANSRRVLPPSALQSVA
Chain of BDNF/NT-3 growth factors receptor (Homo sapiens) (Q16620 32-822 limits assumed): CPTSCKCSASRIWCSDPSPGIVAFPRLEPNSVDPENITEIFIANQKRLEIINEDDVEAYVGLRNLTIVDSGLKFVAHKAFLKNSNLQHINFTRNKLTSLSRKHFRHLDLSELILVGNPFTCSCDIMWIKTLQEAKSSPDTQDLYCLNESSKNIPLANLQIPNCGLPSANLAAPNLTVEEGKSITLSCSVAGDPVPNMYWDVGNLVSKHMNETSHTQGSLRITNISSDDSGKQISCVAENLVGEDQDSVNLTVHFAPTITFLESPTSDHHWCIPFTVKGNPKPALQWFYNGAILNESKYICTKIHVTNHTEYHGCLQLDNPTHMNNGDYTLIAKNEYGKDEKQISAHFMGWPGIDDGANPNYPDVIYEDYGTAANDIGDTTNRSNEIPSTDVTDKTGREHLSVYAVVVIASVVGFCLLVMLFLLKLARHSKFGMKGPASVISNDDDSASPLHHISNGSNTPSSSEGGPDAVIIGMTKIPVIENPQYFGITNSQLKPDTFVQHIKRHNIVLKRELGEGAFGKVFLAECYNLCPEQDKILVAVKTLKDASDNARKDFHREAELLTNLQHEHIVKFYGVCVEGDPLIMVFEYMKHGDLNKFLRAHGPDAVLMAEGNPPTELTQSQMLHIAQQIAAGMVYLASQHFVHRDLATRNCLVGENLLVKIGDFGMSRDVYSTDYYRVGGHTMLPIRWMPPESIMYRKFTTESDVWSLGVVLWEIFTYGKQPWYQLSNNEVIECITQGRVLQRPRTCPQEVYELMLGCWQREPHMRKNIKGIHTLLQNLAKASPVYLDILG
Chain of High affinity nerve growth factor receptor (Homo sapiens) (P04629 33-796 limits assumed): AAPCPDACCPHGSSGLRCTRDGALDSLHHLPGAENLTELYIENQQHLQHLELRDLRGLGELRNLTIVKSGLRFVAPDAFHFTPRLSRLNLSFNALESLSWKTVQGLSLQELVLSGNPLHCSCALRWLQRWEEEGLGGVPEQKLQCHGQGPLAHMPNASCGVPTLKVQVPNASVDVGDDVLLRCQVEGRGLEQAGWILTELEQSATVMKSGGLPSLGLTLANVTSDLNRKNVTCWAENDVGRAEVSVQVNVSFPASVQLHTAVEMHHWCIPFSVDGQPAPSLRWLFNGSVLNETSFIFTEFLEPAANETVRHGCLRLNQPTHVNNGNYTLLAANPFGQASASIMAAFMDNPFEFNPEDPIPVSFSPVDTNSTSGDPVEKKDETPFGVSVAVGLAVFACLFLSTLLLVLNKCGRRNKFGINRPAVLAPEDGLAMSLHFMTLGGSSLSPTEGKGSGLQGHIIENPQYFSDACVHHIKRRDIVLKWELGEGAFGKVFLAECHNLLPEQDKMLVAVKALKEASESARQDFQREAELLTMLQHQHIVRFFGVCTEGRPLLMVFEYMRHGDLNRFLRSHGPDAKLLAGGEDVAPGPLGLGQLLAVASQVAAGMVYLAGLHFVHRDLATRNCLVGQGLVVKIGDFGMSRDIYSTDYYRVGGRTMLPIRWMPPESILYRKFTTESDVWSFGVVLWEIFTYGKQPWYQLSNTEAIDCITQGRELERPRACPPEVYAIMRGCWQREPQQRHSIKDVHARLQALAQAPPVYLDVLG
Chain of Mitogen-activated protein kinase kinase kinase kinase 4 (Homo sapiens) (O95819 2-1239 limits assumed): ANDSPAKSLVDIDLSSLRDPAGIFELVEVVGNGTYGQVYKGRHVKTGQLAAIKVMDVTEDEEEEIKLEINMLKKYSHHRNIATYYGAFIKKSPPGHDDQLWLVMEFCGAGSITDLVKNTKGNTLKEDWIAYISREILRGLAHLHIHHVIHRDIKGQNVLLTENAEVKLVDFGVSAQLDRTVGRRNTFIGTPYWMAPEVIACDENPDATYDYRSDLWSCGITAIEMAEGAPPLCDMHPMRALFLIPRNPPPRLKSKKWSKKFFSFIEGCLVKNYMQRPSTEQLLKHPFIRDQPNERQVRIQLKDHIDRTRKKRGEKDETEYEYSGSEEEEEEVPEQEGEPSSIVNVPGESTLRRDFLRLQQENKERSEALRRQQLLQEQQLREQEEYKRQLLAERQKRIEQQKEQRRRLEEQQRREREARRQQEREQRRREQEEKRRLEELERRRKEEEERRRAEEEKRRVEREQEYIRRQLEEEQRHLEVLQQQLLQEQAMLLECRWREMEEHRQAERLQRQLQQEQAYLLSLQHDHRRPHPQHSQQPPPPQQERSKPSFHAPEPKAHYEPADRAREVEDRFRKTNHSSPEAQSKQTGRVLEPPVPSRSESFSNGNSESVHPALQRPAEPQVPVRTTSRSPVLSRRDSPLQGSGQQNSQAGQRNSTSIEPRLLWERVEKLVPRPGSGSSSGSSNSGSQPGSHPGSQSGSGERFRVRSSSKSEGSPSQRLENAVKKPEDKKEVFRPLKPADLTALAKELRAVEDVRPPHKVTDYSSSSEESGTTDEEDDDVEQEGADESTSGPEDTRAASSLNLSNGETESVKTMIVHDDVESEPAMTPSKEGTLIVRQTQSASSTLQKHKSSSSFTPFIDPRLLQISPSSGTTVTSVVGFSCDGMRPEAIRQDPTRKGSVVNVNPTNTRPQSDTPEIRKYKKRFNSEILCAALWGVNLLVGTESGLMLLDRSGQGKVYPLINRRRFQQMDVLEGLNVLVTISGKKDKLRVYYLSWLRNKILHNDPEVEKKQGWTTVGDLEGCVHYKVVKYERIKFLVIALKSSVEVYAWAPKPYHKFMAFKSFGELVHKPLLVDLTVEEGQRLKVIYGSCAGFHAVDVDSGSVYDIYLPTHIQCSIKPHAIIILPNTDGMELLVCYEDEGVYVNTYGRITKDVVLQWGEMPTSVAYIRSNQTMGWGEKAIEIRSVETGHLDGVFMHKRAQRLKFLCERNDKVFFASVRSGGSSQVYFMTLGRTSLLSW

Consider `Nc1ncnc2occ(-c3ccc(NC(=O)Nc4cccc(C(F)(F)F)c4)cc3)c12`, for which the inhibition was 96.5% in assay [1]; 59.4% in [2]; 91.1% in [3]; 58.9% in [4]; 88.9% in assay [5]; -1.65% in assay [6]. The inhibition was 5.17% in [7]; -3.69% in assay [8]; 18.1% in assay [9]; 9.27% in assay [10]; 60.4% in [11]; 30.7% in assay [12]. Besides, the inhibition in assay [13] is 66.7%; in [14], 42.5%; in assay [15] it was 88.8%; in assay [16], 26.4%; in assay [17] it was 67.9%; in [18] it was 28.7%. Also, the inhibition in assay [19] came out at 59.2%; in [20], 2.65%.

In the case of `Cn1cc(C=C2C(=O)Nc3cccnc32)c2ccccc21`, the inhibition in assay [1] came to 66%; in [2] it was 25.3%; in assay [3], 75.5%; in assay [4], 20.5%; in assay [5], 71.6%; in assay [6] it was 2.53%. In addition, the inhibition in [7] was 6.47%; in [8], -0.05%; in [9], 22.8%; in assay [10], 5.95%; in assay [11], 57%; in [12] it was 7.66%. In addition, the inhibition in [13] is 55.1%; in assay [14] it was 5.21%; in [15] it was 62.6%; in assay [16] it was 3.81%; in assay [17] it was 12%; in assay [18], 2.96%. Moreover, the inhibition was 17.9% in assay [19] and 6.66% in [20].

With `CCn1c(-c2nonc2N)nc2ccncc21`, the inhibition was -0.79% in [1]; -1.44% in [2]; -3.63% in [3]; -2.79% in [4]; -1.79% in assay [5]; 0.17% in [6]. Besides, the inhibition in [7] is 3.88%; in assay [8], 0.97%; in assay [9], 6.38%; in assay [10], 2.36%; in [11] it was 6.98%; in assay [12] it was 0.79%. For the same compound, the inhibition in assay [13] was 3.04%; in [14] it was 0.9%; in assay [15], 6.04%; in [16], 2.02%; in assay [17], 4.14%; in assay [18], 1.41%. Besides, the inhibition in assay [19] worked out at 3.01%; in [20] it was 2.18%.

Consider `CS(=O)(=O)Nc1ccc(N/C=C2\C(=O)Nc3ccccc32)cc1`, for which the inhibition in [1] was 46.7%; in assay [2] it was 11.2%; in assay [3], 58.6%; in assay [4], 14.1%; in assay [5], 57%; in [6], -1.93%. In addition, the inhibition in [7] was determined as 1.85%; in assay [8] it was 3.51%; in assay [9], 18.9%; in assay [10] it was 7.34%; in [11], 47.6%; in [12], 7.77%. For the same compound, the inhibition in assay [13] is 43%; in assay [14], 6.66%; in assay [15] it was 61.1%; in [16], -2.57%; in [17], 0.71%; in assay [18], 2.65%. The inhibition turned out to be 18.6% in assay [19] and 18.1% in [20].

With `COc1cc(C)c(NC(=O)CN(C)C)cc1Nc1nc(Nc2cccc(F)c2C(N)=O)c2cc[nH]c2n1`, the inhibition in assay [1] was determined as 13%; in [2], 2.25%; in assay [3] it was 1.27%; in assay [4], 2.83%; in assay [5], 4.14%; in assay [6] it was 0.4%. Moreover, the inhibition in assay [7] is -0.74%; in assay [8] it was 1%; in assay [9] it was 53.5%; in assay [10], 2.06%; in assay [11] it was 13.5%; in [12], -2.09%. Moreover, the inhibition in assay [13] is 6.07%; in assay [14], -0.55%; in assay [15], 12.3%; in [16] it was 2.47%; in [17] it was 3.17%; in [18], 9.71%. The inhibition in assay [19] turned out to be 43.9%; in assay [20] it was 4.26%.

As to `Cc1ccc(C(=O)NC2CCCCC2)cc1-c1ccc(C(=O)NCC2CC2)cc1`, the inhibition was 2.19% in assay [1]; 0.88% in [2]; -0.15% in assay [3]; 0.18% in [4]; -0.57% in assay [5]; 4.64% in assay [6]. In addition, the inhibition stood at 5.63% in assay [7]; 1.37% in [8]; 8.51% in assay [9]; 4.04% in assay [10]; 4.4% in assay [11]; 3.05% in assay [12]. For the same compound, the inhibition in [13] turned out to be 7.57%; in assay [14] it was 2.71%; in [15] it was 14%; in assay [16], 7.27%; in [17] it was 6.5%; in assay [18], 2.78%. The inhibition in assay [19] is 2.05%; in assay [20], 2.48%.
